Reference: the supplement of paper PMC11732987, “Enantioselective OTUD7B fragment discovery through chemoproteomics screening and high-throughput optimisation” (Communications Chemistry, 2025)

Assays:
Experiment in all cases: log2 ratio of Biotin-Ahx-Ub-VS probe labelling (fragment/DMSO); higher = less target engagement (more negative = stronger competition), active = hit call of the paper (q ≤ 0.05, log2 ratio ≤ -1)
Details in all cases: compound concentration: 200 uM; treatment time: 3 h
USP34 = USP34 (UniProt Q70CQ2)
Sequence of USP34 (Q70CQ2 whole entry, the tested form may be a part): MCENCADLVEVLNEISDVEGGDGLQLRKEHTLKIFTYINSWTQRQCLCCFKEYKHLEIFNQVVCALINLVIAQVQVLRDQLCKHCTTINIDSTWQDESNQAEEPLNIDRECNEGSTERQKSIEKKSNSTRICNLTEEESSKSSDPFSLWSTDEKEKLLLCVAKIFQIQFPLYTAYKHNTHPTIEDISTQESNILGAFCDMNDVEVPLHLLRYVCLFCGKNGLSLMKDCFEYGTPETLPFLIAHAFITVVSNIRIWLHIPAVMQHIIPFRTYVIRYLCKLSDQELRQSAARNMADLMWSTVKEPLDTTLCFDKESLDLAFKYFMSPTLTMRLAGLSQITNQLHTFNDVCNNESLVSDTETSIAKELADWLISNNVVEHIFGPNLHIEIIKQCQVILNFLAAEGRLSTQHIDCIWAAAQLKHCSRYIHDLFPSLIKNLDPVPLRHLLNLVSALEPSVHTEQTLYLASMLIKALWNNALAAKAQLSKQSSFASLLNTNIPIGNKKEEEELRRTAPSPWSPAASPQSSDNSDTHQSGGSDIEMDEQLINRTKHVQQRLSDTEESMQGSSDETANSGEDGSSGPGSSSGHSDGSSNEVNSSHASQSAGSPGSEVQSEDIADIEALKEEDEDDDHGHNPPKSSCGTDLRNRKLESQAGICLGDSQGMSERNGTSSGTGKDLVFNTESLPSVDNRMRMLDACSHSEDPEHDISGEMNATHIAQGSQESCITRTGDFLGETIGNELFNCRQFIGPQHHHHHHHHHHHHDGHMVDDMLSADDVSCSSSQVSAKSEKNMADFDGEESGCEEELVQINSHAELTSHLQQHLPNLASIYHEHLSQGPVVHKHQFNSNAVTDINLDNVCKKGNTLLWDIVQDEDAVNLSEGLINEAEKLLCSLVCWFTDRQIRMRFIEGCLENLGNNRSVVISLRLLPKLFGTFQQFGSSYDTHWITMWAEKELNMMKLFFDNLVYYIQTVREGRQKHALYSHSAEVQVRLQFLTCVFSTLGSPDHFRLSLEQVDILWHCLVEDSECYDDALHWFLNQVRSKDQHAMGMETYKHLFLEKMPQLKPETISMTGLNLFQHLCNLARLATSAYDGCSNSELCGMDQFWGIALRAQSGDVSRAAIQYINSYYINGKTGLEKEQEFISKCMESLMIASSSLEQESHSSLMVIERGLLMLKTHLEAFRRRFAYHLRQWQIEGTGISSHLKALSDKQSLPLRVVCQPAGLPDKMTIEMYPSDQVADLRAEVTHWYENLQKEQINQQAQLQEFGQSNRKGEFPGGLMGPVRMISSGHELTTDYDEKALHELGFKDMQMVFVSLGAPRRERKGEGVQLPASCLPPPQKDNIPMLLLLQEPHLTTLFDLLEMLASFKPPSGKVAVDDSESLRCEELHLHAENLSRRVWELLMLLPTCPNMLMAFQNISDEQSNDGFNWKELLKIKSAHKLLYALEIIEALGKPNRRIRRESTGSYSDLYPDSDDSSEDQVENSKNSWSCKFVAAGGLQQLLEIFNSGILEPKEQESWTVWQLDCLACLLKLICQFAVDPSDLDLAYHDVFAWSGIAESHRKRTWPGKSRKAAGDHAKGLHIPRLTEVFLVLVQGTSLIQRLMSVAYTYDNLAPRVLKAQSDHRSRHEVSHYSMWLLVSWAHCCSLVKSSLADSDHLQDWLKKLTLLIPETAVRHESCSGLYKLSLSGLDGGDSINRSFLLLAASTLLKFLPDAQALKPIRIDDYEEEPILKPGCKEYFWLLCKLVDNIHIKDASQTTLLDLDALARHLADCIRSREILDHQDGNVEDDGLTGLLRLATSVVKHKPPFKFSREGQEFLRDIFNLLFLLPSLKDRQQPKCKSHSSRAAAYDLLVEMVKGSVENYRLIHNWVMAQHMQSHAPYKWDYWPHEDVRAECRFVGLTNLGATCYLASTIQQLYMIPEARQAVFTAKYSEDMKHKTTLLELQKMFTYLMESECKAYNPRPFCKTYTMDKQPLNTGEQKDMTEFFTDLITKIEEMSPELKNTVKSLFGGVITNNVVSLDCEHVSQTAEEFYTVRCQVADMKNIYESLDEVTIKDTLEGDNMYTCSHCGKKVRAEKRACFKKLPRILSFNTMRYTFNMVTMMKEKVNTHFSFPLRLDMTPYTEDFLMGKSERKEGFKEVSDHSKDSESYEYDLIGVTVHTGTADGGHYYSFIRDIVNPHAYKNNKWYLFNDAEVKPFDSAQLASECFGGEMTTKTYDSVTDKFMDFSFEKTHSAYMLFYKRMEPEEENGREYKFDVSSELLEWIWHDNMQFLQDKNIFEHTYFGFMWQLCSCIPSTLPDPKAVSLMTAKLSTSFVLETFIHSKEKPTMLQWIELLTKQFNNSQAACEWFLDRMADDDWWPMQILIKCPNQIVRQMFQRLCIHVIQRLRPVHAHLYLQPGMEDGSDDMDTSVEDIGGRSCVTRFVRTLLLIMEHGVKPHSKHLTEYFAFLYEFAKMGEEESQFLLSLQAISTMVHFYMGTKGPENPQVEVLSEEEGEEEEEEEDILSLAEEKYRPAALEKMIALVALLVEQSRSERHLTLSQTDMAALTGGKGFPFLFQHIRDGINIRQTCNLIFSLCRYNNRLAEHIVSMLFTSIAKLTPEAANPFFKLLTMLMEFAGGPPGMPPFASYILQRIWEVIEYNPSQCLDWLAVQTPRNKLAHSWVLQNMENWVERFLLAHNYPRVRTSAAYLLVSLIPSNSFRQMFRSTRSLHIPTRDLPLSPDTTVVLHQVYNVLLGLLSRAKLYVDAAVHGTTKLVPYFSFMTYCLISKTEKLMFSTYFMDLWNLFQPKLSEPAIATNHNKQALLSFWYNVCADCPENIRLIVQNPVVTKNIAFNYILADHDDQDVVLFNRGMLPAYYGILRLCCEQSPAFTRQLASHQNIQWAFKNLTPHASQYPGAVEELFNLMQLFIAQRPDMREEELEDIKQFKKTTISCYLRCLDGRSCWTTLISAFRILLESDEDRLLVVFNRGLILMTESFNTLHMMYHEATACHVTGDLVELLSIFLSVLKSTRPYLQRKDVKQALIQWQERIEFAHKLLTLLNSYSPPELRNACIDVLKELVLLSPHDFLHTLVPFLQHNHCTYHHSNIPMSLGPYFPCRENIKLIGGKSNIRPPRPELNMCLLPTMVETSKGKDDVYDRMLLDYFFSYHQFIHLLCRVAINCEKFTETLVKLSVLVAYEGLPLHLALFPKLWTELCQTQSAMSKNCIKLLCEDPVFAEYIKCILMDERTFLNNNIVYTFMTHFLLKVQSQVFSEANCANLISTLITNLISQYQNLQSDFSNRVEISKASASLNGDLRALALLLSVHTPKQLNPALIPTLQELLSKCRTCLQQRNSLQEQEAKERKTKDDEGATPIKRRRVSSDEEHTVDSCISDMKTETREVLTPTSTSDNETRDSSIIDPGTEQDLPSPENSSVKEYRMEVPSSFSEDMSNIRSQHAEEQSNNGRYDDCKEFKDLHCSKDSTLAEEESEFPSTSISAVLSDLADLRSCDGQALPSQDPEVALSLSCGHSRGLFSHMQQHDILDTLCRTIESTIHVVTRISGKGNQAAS
In short: (§1)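 Average log2 ratios of fragment over vehicle were obtained by unpaired t-test from global-median-normalised Spectronaut label-free quantities. Proteins with ≥2 unique peptides were included. HEK293T lysate (495 µg per sample) was treated in triplicate with fragment at 200 µM or vehicle for 3 h, then with Biotin-Ahx-Ub-VS at 0.5 µM final for 1 h, and labelled DUBs were NeutrAvidin-enriched and run by diaPASEF LC-MS/MS.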

USP36 = biological target: T1, USP36 (UniProt Q9P275)
T1 sequence (whole entry): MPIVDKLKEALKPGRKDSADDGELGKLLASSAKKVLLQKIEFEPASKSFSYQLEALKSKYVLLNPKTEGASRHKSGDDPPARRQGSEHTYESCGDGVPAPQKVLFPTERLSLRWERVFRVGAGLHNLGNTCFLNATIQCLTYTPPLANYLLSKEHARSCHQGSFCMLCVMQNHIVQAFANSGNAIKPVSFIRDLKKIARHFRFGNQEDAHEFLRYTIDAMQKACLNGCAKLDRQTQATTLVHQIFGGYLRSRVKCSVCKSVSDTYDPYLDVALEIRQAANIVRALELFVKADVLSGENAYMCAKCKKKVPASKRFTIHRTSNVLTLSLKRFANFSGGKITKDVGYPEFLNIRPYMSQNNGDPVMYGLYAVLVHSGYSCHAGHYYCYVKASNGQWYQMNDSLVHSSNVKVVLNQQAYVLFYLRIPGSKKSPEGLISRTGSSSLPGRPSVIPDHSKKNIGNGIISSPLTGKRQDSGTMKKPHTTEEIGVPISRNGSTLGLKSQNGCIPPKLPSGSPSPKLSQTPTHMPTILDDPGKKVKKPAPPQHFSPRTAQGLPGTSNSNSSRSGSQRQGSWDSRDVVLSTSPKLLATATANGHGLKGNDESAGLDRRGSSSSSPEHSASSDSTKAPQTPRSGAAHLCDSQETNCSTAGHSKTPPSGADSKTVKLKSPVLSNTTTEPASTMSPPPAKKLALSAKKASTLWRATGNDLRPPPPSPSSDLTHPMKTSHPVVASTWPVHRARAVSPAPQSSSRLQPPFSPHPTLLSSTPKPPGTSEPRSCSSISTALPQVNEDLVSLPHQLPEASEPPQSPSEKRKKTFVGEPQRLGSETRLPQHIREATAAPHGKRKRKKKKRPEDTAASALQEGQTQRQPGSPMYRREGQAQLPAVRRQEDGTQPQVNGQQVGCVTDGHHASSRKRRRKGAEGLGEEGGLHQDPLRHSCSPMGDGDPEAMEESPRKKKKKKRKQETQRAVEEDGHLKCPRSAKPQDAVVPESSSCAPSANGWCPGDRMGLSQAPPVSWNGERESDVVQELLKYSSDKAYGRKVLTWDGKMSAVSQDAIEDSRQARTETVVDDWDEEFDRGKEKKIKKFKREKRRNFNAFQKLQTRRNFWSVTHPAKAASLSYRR
In short: as §1

USP38 = biological target: T2, USP38 (UniProt Q8NB14)
T2 sequence (whole entry): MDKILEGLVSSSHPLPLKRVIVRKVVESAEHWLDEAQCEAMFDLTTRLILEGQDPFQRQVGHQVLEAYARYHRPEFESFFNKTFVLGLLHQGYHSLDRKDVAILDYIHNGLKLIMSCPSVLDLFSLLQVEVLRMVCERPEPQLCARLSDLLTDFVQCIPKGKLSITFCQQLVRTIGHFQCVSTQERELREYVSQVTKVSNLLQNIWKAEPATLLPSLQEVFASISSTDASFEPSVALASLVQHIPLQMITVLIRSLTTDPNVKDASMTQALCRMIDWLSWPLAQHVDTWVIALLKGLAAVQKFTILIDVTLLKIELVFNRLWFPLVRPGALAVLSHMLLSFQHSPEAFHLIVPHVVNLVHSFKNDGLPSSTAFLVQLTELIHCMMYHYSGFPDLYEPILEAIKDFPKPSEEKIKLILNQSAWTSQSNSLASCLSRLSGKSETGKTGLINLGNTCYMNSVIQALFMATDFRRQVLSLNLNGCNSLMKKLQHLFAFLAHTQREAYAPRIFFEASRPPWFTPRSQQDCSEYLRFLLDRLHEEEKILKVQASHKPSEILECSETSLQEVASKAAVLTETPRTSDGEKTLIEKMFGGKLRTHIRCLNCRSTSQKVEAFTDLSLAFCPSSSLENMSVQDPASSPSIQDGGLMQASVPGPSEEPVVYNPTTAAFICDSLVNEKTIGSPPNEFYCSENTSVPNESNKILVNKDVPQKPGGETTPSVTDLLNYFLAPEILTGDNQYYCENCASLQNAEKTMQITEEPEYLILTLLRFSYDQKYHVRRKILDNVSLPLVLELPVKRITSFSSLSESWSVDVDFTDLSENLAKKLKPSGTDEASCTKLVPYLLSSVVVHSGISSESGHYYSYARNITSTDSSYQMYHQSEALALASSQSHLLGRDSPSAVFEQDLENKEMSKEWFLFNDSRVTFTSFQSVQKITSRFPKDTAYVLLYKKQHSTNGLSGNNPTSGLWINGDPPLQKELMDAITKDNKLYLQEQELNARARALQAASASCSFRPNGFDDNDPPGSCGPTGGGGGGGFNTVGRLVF
In short: as §1

USP39 = biological target: T3, USP39 (UniProt Q53GS9)
T3 sequence (whole entry): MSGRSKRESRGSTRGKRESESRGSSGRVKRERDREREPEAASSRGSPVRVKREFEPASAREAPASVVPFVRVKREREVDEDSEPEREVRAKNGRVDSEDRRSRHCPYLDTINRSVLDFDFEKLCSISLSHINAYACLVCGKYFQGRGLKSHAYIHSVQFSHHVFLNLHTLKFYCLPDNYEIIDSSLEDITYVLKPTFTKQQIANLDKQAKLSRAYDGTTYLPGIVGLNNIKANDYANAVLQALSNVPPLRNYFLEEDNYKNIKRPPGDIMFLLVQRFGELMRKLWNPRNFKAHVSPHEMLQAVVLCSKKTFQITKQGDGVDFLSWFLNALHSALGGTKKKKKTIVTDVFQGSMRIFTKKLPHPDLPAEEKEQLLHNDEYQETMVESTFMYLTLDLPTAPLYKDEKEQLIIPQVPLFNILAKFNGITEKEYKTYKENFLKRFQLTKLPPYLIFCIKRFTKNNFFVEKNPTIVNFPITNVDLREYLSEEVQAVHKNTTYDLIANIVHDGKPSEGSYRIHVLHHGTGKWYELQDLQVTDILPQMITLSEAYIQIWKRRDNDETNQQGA
In short: as §1

USP4 = biological target: T4, USP4 (UniProt Q13107)
T4 sequence (whole entry): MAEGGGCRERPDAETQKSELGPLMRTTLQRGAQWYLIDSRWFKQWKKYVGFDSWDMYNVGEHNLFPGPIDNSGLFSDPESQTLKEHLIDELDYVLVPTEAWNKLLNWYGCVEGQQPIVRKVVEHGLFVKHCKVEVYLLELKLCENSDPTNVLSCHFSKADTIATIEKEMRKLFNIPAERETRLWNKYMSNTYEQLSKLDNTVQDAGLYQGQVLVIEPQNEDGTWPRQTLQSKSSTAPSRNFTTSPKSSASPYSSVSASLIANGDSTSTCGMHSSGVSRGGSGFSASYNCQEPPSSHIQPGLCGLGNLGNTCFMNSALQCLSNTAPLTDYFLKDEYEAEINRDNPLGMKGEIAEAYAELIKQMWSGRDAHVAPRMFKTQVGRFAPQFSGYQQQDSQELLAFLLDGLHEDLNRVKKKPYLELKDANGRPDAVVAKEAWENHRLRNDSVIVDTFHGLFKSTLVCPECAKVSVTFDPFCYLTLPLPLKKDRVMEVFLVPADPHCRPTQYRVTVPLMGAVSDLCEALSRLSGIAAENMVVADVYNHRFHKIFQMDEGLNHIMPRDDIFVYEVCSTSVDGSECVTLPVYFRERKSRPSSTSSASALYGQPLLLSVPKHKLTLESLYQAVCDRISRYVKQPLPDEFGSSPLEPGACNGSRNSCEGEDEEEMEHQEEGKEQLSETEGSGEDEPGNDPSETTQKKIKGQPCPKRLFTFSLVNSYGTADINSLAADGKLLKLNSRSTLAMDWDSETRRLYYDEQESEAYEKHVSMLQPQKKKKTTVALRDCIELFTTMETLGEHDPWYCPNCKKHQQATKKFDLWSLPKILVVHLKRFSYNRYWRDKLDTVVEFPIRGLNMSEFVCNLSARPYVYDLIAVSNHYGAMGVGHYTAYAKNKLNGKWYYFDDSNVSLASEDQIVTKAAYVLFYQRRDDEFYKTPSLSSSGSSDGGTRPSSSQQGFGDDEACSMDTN
In short: as §1

Measured: log2 ratio of Biotin-Ahx-Ub-VS probe labelling

O=C(CCl)NCC1(c2ccccc2)CC1
inactive: USP34 -0.227 | USP36 -0.0695 | USP38 0.127 | USP39 -0.168 | USP4 -0.0752
